Laboratory results from PubChem BioAssay (Tox21).
Several values for one entry are separate records, joined by “and”; a condition that tells them apart may be missing. Identical values can stand only once. Where a structure was tested more than once in an assay, its records may differ in their call. Activity calls are given as the source filed them. Unless noted, calls come from the whole dose curve; as a rule, active = well fitted curve in the direction sought with a large enough effect in the repeat runs; inconclusive = weak or mixed curves; inactive = no such curve, though single readings can be large; an effect the other way counts as inactive or inconclusive.

How the values were obtained:
[1] = qHTS assay to test for compound auto fluorescence at 535 nm (green) in HEK293 cells (AID 720680)
[2] = qHTS assay to test for compound auto fluorescence at 460 nm (blue) in HEK293 cell free culture (AID 720681)
Method in brief: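 Blue fluorescence (Ex 405/Em 460 nm, triamterene-equivalent) was read immediately after pin transfer of compound or DMSO into medium (DMEM, 10% FBS) without cells.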

[3] = qHTS assay to test for compound auto fluorescence at 535 nm (green) in HEK293 cell free culture (AID 720682)
Method in brief: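 Steps: dispense DMEM/10% FBS into empty wells; pin in compound or DMSO; measure fluorescence at 485/535 nm. Values are fluorescein equivalents.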

[4] = qHTS assay to test for compound auto fluorescence at 590 nm (red) in HEK293 cell free culture (AID 720683)
Method in brief: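 Red-channel autofluorescence of compounds in culture medium (DMEM, 10% FBS), no cells, measured at 540/590 nm. Rose Bengal sodium is the reference fluorophore for equivalence.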

[5] = qHTS assay to test for compound auto fluorescence at 590 nm (red) in HepG2 cell free culture (AID 720684)
Method in brief: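 Steps: dispense MEM/10% FBS medium, no cells; pin compound or DMSO vehicle; read red channel, Ex/Em 540/590 nm. Output given as Rose Bengal sodium equivalents.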

[6] = qHTS assay to test for compound auto fluorescence at 460 nm (blue) in HepG2 cell free culture (AID 720685)
Method in brief: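 Compound (23 nL) or DMSO pinned into cell-free MEM with 10% FBS; blue fluorescence read at 405/460 nm excitation/emission, expressed as auto-fluorescence equivalency to triamterene.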

[7] = qHTS assay to test for compound auto fluorescence at 535 nm (green) in HepG2 cell free culture (AID 720686)
[8] = qHTS assay to test for compound auto fluorescence at 460 nm (blue) in HepG2 cells (AID 720687)
Method in brief: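 Blue-channel autofluorescence (Ex/Em 405/460 nm, triamterene-equivalent) was measured after 1 hr compound exposure at 37 C, 5% CO2. Cells were HepG2, plated overnight at 37 C in MEM plus 10% FBS.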

[9] = molecular target: Glucocorticoid receptor (Homo sapiens) (UniProt P04150); assay: qHTS assay to identify small molecule agonists of the glucocorticoid receptor (GR) signaling pathway (AID 720691; active = well fitted activation curve with a large enough effect in the signal ratio in the repeat runs, not every such curve was filed as active; inconclusive = weak or mixed curves, or effect the other way; inactive = no such curve, though single readings can be large or run the other way; the % refers to the signal ratio); conditions: GR-bla HeLa, beta-lactamase reporter ratio, 18 h
Method in brief: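 qHTS in GR-bla HeLa cells: 4 h settling at 37 C/5% CO2, 18 h compound incubation at 37 C, 2 h LiveBLAzer B/G FRET substrate at room temperature, fluorescence intensity measured.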

[10] = molecular target: Glucocorticoid receptor (Homo sapiens) (UniProt P04150); assay: qHTS assay to identify small molecule antagonists of the glucocorticoid receptor (GR) signaling pathway (AID 720692; active = well fitted inhibition curve with a large enough effect in the signal ratio in the repeat runs, not every such curve was filed as active; inconclusive = weak or mixed curves, or effect the other way; inactive = no such curve, though single readings can be large or run the other way; the % refers to the signal ratio; note: potency is the fitted concentration of half-maximal effect)
Method in brief: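 Inhibition of glucocorticoid signalling is measured in HeLa cells with a GRE-controlled beta-lactamase reporter; cells are co-treated with compound and 5 nM dexamethasone (final) for 18 h before FRET substrate readout.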

[11] = qHTS assay to identify small molecule antagonists of the glucocorticoid receptor (GR) signaling pathway - cell viability counter screen (AID 720693); note: nearly all actives have a fitted effect of over 55% in size
[12] = qHTS assay for identifying genotoxic compounds that show differential cytotoxicity against isogenic chicken DT40 cell lines with known DNA damage response pathways - wild type cell line (AID 743012); note: nearly all actives have a fitted effect of over 60% in size; note: potency is the fitted concentration of half-maximal effect
Method in brief: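 First, wild type DT40 cells were plated at 300 per well and equilibrated about 0.5 h at 37 C/5% CO2. Next, compounds in DMSO were added and exposure lasted 40 h. Finally, CellTiter-Glo was added for 30 min at room temperature and luminescence recorded.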

[13] = qHTS assay for identifying genotoxic compounds that show differential cytotoxicity against isogenic chicken DT40 cell lines with known DNA damage response pathways - Rev3 mutant cell line (AID 743014); note: nearly all actives have a fitted effect of over 55% in size; note: potency is the fitted concentration of half-maximal effect
[14] = qHTS assay for identifying genotoxic compounds that show differential cytotoxicity against isogenic chicken DT40 cell lines with known DNA damage response pathways - Rad54/Ku70 mutant cell line (AID 743015); note: nearly all actives have a fitted effect of over 60% in size; note: potency is the fitted concentration of half-maximal effect
[15] = qHTS assay to identify small molecule antagonists of the androgen receptor (AR) signaling pathway - cell viability counter screen (AID 743033; note: nearly all actives have a fitted effect of over 45% in size)
[16] = qHTS assay to identify small molecule antagonists of the androgen receptor (AR) signaling pathway using the MDA cell line - cell viability counter screen (AID 743041; note: nearly all actives have a fitted effect of over 45% in size; note: potency is the fitted concentration of half-maximal effect)
Method in brief: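 Cells were plated at 3,000 per well and left 5 h. Compounds in DMSO were then pinned in, followed by R1881. After 16 h at 37C, CellTiter-Fluor fluorescence gave viability.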

[17] = molecular target: Androgen receptor (Homo sapiens) (UniProt P10275); assay: qHTS assay to identify small molecule agonists of the androgen receptor (AR) signaling pathway (AID 743036; active = well fitted activation curve with a large enough effect in the signal ratio in the repeat runs, with a control signal flat, not every such curve was filed as active; inconclusive = weak or mixed curves, or effect the other way; inactive = no such curve, though single readings can be large or run the other way; the % refers to the signal ratio)
Method in brief: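 Reporter line: GeneBLAzer AR-UAS-bla-GripTite (HEK293). Steps: plate cells, 4 h rest, add compounds, 16 h at 37C, add LiveBLAzer B/G substrate, 2 h at RT, read fluorescence.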

[18] = molecular target: Androgen receptor (Homo sapiens) (UniProt P10275); assay: qHTS assay to identify small molecule agonists of the androgen receptor (AR) signaling pathway using the MDA cell line (AID 743040; note: nearly all actives have a fitted effect of over 20% in size)
Method in brief: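 Cells plated, 5 h at 37C/0% CO2; compound or DMSO pinned; 16 h at 37C; ONE-Glo added; luminescence measured after 30 min at room temperature. Reporter line: MDA-kb2 with MMTV-luciferase responsive to AR and GR.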

[19] = molecular target: Androgen receptor (Homo sapiens) (UniProt P10275); assay: qHTS assay to identify small molecule antagonists of the androgen receptor (AR) signaling pathway using the MDA cell line (AID 743042; note: nearly all actives have a fitted effect of over 55% in size)
Method in brief: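 Antagonist mode: compounds plus R1881 agonist added to MDA-kb2 AR-luc cells, incubated 16 h at 37C. Luciferase reporter luminescence quantified, with multiplexed CellTiter-Fluor readout for cell viability.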

[20] = molecular target: Androgen receptor (Homo sapiens) (UniProt P10275); assay: qHTS assay to identify small molecule antagonists of the androgen receptor (AR) signaling pathway (AID 743035; active = well fitted inhibition curve with a large enough effect in the signal ratio in the repeat runs, not every such curve was filed as active; inconclusive = weak or mixed curves, or effect the other way; inactive = no such curve, though single readings can be large or run the other way; the % refers to the signal ratio)
Method in brief: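 Beta-lactamase FRET read (2 h RT incubation with LiveBLAzer B/G) following 16 h of compound plus R1881 treatment of AR-UAS-bla HEK293 cells, which had been pre-incubated 4 h at 37C.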

[21] = activation: at 62.4 µM (top of the series)
% is set by controls: 0 for no effect and ±100 for the full control effect.

Chain of Androgen receptor (Homo sapiens) (P10275 whole entry, looked up): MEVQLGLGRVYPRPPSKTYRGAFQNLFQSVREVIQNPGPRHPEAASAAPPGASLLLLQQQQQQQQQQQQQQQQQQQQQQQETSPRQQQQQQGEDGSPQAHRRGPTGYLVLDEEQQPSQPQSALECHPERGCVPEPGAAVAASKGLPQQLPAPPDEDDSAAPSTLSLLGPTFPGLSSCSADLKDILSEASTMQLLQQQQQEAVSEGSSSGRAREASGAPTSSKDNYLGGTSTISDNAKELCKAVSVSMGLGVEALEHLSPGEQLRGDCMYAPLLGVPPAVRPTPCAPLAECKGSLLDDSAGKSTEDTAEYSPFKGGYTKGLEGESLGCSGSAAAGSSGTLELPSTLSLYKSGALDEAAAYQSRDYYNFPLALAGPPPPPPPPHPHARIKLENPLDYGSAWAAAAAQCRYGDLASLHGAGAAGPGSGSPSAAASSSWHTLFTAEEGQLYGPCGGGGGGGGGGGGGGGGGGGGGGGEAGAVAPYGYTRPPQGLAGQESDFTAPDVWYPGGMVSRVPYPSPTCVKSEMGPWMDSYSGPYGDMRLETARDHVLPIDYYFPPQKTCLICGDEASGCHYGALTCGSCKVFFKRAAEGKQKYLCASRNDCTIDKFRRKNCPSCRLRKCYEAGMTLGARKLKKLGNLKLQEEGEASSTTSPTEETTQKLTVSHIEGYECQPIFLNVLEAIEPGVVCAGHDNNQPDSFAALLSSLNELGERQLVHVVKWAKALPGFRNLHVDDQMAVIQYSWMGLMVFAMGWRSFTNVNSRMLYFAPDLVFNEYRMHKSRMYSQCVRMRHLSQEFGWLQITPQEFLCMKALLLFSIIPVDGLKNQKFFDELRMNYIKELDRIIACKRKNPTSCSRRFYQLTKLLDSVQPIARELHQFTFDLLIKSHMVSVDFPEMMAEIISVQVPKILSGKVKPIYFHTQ
Chain of Glucocorticoid receptor (Homo sapiens) (P04150 whole entry, looked up): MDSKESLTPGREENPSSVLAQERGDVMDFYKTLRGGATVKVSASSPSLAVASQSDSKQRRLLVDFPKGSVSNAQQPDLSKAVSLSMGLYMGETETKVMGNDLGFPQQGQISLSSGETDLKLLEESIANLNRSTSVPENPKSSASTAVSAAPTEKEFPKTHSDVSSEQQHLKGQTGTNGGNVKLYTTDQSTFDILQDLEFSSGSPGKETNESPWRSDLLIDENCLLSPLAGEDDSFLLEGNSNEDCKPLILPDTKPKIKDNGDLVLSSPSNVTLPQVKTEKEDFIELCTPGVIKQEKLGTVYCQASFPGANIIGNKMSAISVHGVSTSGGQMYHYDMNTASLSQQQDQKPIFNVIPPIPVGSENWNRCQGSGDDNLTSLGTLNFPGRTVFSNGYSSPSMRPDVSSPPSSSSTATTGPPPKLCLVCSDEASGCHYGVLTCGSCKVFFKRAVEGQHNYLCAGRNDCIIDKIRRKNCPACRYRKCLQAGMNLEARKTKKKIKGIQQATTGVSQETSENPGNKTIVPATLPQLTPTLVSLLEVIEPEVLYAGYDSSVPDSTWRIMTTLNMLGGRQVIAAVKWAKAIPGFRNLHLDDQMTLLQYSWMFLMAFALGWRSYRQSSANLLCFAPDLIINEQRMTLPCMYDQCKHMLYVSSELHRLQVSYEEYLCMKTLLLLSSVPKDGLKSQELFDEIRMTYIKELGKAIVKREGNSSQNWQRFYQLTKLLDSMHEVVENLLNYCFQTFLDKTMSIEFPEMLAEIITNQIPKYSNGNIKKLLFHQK

CCCCC(CC)COC(=O)C(C#N)=C(c1ccccc1)c1ccccc1 (stereo not given)
active: Potency [12] 11.9 µM
13.3 µM (active) and inactive: Potency [14]
inactive: outcome [1] | outcome [2] | outcome [3] | outcome [4] | outcome [5] | outcome [6] | outcome [7] | outcome [8] | Potency [9, 21] | Potency [10] | outcome [11] | Potency [13] | Potency [15] | Potency [16]

O=S1(=O)CC=CC1
inactive: outcome [1] | outcome [2] | outcome [3] | outcome [4] | outcome [5] | outcome [6] | outcome [7] | outcome [8] | Potency [9, 21] | Potency [10] | outcome [11] | Potency [12] | Potency [13] | Potency [14] | Potency [15] | Potency [16]

CC1CCC2CC1C2(C)C (stereo not given)
inactive: outcome [1] | outcome [2] | outcome [3] | outcome [4] | outcome [5] | outcome [6] | outcome [7] | outcome [8] | Potency [9, 21] | Potency [10] | outcome [11] | Potency [12] | Potency [14] | Potency [15] | Potency [16]

Fc1ccc(Br)cc1
inactive: outcome [1] | outcome [2] | outcome [3] | outcome [4] | outcome [5] | outcome [6] | outcome [7] | outcome [8] | Potency [9, 21] | Potency [10] | outcome [11] | Potency [12] | Potency [13] | Potency [14] | Potency [15] | Potency [16]

O=C(CC(C(=O)OC1CCCCC1)S(=O)(=O)O)OC1CCCCC1 (stereo not given)
inactive and 17 µM (active): Potency [12] | Potency [13]
inactive: outcome [1] | outcome [2] | outcome [3] | outcome [4] | outcome [5] | outcome [6] | outcome [7] | outcome [8] | Potency [9, 21] | Potency [10] | outcome [11] | Potency [15] | Potency [16]
inactive and 12 µM (active): Potency [14]

Nc1cc([N+](=O)[O-])ccc1O
active: Potency [16] 54.5 µM and 60.8 µM
inactive: outcome [1] | outcome [2] | outcome [3] | outcome [4] | outcome [5] | outcome [6] | outcome [7] | outcome [8] | Potency [9, 21] | Potency [10] | outcome [11] | Potency [12] | Potency [13] | Potency [14] | Potency [15] | Potency [17] | Potency [18] | outcome [19]

COS(C)(=O)=O
inactive: outcome [1] | outcome [2] | outcome [3] | outcome [4] | outcome [5] | outcome [6] | outcome [7] | outcome [8] | Potency [9, 21] | Potency [10] | outcome [11] | Potency [12] | Potency [14] | Potency [15] | Potency [16]

COCCCOc1ccnc(CS(=O)c2nc3ccccc3[nH]2)c1C (stereo not given)
active: activation [9, 21] 16.4% [inconclusive] | Potency [12] 23.7 µM and 15.3 µM | Potency [14] 13.3 µM and 19.3 µM
inactive: outcome [1] | outcome [2] | outcome [3] | outcome [4] | outcome [5] | outcome [6] | outcome [7] | outcome [8] | activation ([9]; at 62.4 µM (top of the series)) -5.49% | Potency [10] | outcome [11] | Potency [15] | Potency [16]

Cc1ccc(N(C)C)cc1
inactive: outcome [1] | outcome [2] | outcome [3] | outcome [4] | outcome [5] | outcome [6] | outcome [7] | outcome [8] | Potency [9, 21] | Potency [10] | outcome [11] | Potency [12] | Potency [13] | Potency [14] | Potency [15] | outcome [20] | Potency [17] | Potency [18] | Potency [16] | outcome [19]

CC(=O)Nc1ccccc1
inactive: outcome [1] | outcome [2] | outcome [3] | outcome [4] | outcome [5] | outcome [6] | outcome [7] | outcome [8] | Potency [9, 21] | Potency [10] | outcome [11] | Potency [12] | Potency [13] | Potency [14] | Potency [15] | Potency [16]

CN(C)CCOCCN(C)C
inactive: outcome [1] | outcome [2] | outcome [3] | outcome [4] | outcome [5] | outcome [6] | outcome [7] | outcome [8] | Potency [9, 21] | Potency [10] | outcome [11] | Potency [12] | Potency [13] | Potency [14] | Potency [15] | Potency [16]

CCCCCCCCC/C=C/CC1CC(=O)OC1=O (stereo not given)
active: Potency [10] 49 µM | Potency [13] 48.6 µM
inactive: outcome [1] | outcome [2] | outcome [3] | outcome [4] | outcome [5] | outcome [6] | outcome [7] | outcome [8] | Potency [9, 21] | outcome [11] | Potency [12] | Potency [14] | Potency [15] | Potency [16]

CN(C)CCC(c1ccccc1)c1ccccn1 (stereo not given)
inactive: outcome [1] | outcome [2] | outcome [3] | outcome [4] | outcome [5] | outcome [6] | outcome [7] | outcome [8] | Potency [9, 21] | Potency [10] | outcome [11] | Potency [12] | Potency [13] | Potency [14] | Potency [15] | Potency [16]

c1c[nH]cn1
inactive: outcome [1] | outcome [2] | outcome [3] | outcome [4] | outcome [5] | outcome [6] | outcome [7] | outcome [8] | Potency [9, 21] | Potency [10] | outcome [11] | Potency [12] | Potency [14] | Potency [15] | Potency [16]

CCCCCC1=CCCC1=O
inactive: outcome [1] | outcome [2] | outcome [3] | outcome [4] | outcome [5] | outcome [6] | outcome [7] | outcome [8] | Potency [9, 21] | Potency [10] | outcome [11] | Potency [12] | Potency [13] | Potency [14] | Potency [15] | Potency [16]

CN(C)CCC(c1ccc(Cl)cc1)c1ccccn1 (stereo not given)
inactive: outcome [1] | outcome [2] | outcome [3] | outcome [4] | outcome [5] | outcome [6] | outcome [7] | outcome [8] | Potency [9, 21] | Potency [10] | outcome [11] | Potency [12] | Potency [13] | Potency [14] | Potency [15] | Potency [16]
